# Several values for one entry are separate records, joined by “and”; a condition that tells them apart may be missing. Equal entries are not always repeated.
# What was measured:
# Format in all cases: functional
# [1] = test system: Plasmodium falciparum; assay: GSK_TCMDC: Inhibition of Plasmodium falciparum 3D7 in whole red blood cells, using parasite LDH activity as an index of growth. Test compounds present at 2uM
# [2] = test system: Plasmodium falciparum; assay: GSK_TCMDC: Inhibition of Plasmodium falciparum Dd2 in whole red blood cells, using parasite LDH activity as an index of growth. Test compounds present at 2uM
# [3] = test system: HepG2; assay: GSK_TCMDC: Percent inhibition of human HepG2 cell line. Test compounds present at 10uM.
Structure (SMILES),Inhibition [1],Inhibition [2],Inhibition [3]
CC(=O)NCC(=O)NC1=NC(=N)N(OCc2ccc3ccccc3c2)C(C)(C)N1,95%,97%,66%
Nc1c2c(nc3ccc(C(=O)Nc4ccccc4)cc13)CCCC2,100%,78%,20%
CCC(C)(C)C1CCc2nc(N)nc(N)c2C1.Cl (stereo not drawn),95%,97%,71%
COc1ccc(-c2cnc(N)c(-c3ccc(C(N)=O)cc3)c2)cc1OC,96%,98%,11%
CCN(CC)CCCCOc1ccc2c(c1)C(=O)c1cc(OCCCCN(CC)CC)ccc1-2.Cl,100%,44%,24%
CCOC(=O)c1ccc(NC(=O)Nc2cccc(-c3ccc(-c4nc5ccccc5[nH]4)cc3)c2)cc1,100%,86%,54%
CCCCCn1c(Sc2ccc(C#N)c([N+](=O)[O-])c2)nnc1-c1cc(OC)cc(OC)c1,93%,24%,17%
CN(Cc1cccc(O)c1)C1CCN(c2cc(NC(=O)c3ccc(F)cc3)ccn2)C1.O=C(O)C(F)(F)F (stereo not drawn),91%,6%,5%
CN(C)C(=O)c1ccc(CN(Cc2cccc(OC(C)(C)C)c2)Cc2ccc3c(c2)OCCO3)cc1,96%,96%,0%
Cc1cc(Nc2ncc3c(n2)N(C2CCC2)CC3)ccc1N1CCN(C)CC1.Cl,100%,100%,27%
O=C(Nc1cccc(-c2ccc(-c3nc4ccccc4[nH]3)cc2)c1)c1cccnc1,100%,1%,18%
COc1cccc(C23NC(=Nc4nc5ccccc5[nH]4)NC2(c2cccc(OC)c2)NC(=Nc2nc4ccccc4[nH]2)N3)c1 (stereo not drawn),100%,99%,0%
Br.CC(C)Oc1ccc(CCCON2C(=N)N=C(N)NC2(C)C)cc1,96%,94%,66%
O=C(Nc1cccc(-c2nn3ccccc3c2-c2ccnc(Nc3ccccc3)n2)c1)c1cc(F)ccc1F,98%,75%,8%
CC(C)CNCc1cccc(-c2cccc(CNC3CCN(Cc4ccccc4)CC3)c2)c1.O=C(O)C(F)(F)F,100%,99%,32%
O=C(/C=C/c1ccc(Cl)c(Cl)c1)NCCCCCCN1CCN(C(=O)Nc2cccc(Cl)c2)CC1,85%,2%,33%
COc1ccc2nccc([C@@H](O)CN3CCC(NC(=O)C(c4cc5ccccc5o4)N4CCN(Cc5ccccc5)CC4)CC3)c2c1 (stereo partly drawn),91%,75%,30%
O=C(Cc1cccc(OCCCN(Cc2cccc(C(F)(F)F)c2Cl)CC(c2ccccc2)c2ccccc2)c1)NCc1ccco1,94%,84%,2%
COc1ccc(CNC(=O)NC2CCN(c3ccnc(Nc4ccc(F)cc4)n3)C2)cc1 (stereo not drawn),91%,78%,4%
COc1cc2nc(NCCn3ccnc3C)nc(NCCc3ccccc3)c2cc1OC,99%,0%,21%
Cl.N=C(N)NN=Cc1ccc2ccc3ccccc3c2c1,100%,89%,34%

Structure (SMILES),Inhibition [1],Inhibition [2],Inhibition [3]
CN1CCC(NC(=O)c2cc(Oc3ccc4c(c3)CCN4C(=O)Nc3cccc(C(F)(F)F)c3)ccn2)CC1.O=C(O)C(F)(F)F,92%,17%,16%
N=C(NCCCCCCCCNC(=N)Nc1ccc(Cl)cc1)Nc1ccc(Cl)cc1,93%,89%,10%
Oc1ccc2[nH]c(-c3cccc(F)c3)nc2c1CN1CCC(O)(c2ccccc2)CC1,97%,72%,21%
CCc1nnc2sc(-c3cccc(NC(=O)c4ccc(C)c([N+](=O)[O-])c4)c3)nn12,82%,46%,10%
COC(=O)c1cccc(CNCc2cccc(-c3cccc(-c4nc5cc(F)ccc5[nH]4)c3)c2)c1.O=C(O)C(F)(F)F,100%,52%,27%
Nc1cccc(CNCc2cccc(-c3ccc(-c4nc5ccccc5[nH]4)cc3)c2)c1.O=C(O)C(F)(F)F,100%,92%,0%
CCNc1cc(C(=O)N[C@@H](Cc2ccccc2)[C@H](O)CNC(C)CC(C)C)c(F)c(N2CCCCS2(=O)=O)c1.O=CO (stereo partly drawn),95%,66%,6%
CNS(=O)(=O)CCNCc1ccc(-c2ccc3ncnc(Nc4ccc(OCc5ccccc5)cc4)c3c2)o1,100%,26%,19%
Cc1ccc(CNC(=O)[C@H](Cc2ccccc2)Nc2cc(C)nc(NCCc3ccc(F)cc3)n2)cc1.O=C(O)C(F)(F)F,98%,22%,10%
Cc1ccc(-c2ccc(NC(=O)N3CCc4cc(Br)c(N5CCN(C)CC5)cc43)cc2)cn1,80%,16%,86%
COc1cc2nc(NCCn3cccn3)nc(NCCc3ccccc3)c2cc1OC,100%,100%,12%
CCC(Cc1cnc2nc(N)nc(N)c2n1)c1ccc(C(=O)O)cc1 (stereo not drawn),93%,0%,15%
Cc1ncc([N+](=O)[O-])n1CCOC(=O)NC(Nc1ccc(Br)cc1)C(Cl)(Cl)Cl (stereo not drawn),99%,100%,0%
COc1ccccc1C1CCN(C2CCC(NC(=O)/C=C/c3ccc4c(c3)OC(F)(F)O4)CC2)CC1 (stereo not drawn),98%,31%,52%
Cc1cc(-c2nc3ccc(N4CCN(C)CC4)cc3[nH]2)nn1Cc1cc(Cl)ccc1OCC(C)C.Cl,99%,67%,41%
O=C1c2ccccc2-n2c1nc1ccccc1c2=O [TRYPTANTHRIN],93%,80%,9%
Cc1ccc(C2CC(=O)CC(c3ccccn3)C2[N+](=O)[O-])cc1 (stereo not drawn),97%,2%,5%
Cl.c1ccc(-c2nc3ccccc3[nH]2)c(Nc2ccnc3cc(-c4nccs4)ccc23)c1,100%,98%,0%
CN1CCN(Cc2ccc(-c3ccc4c(Nc5cc(O)c(Cl)cc5F)ccnc4c3)o2)CC1,100%,99%,2%
N.Nc1nc2c(ncn2COC2COP(=O)(O)OC2)c(=O)[nH]1 (stereo not drawn),81%,54%,7%
CN1CCN(c2ccnc3ccc(NC(=O)N(C)c4ccc(Cl)c(Cl)c4)cc23)CC1,100%,85%,5%

Structure (SMILES),Inhibition [1],Inhibition [2],Inhibition [3]
CCCCCn1c(Sc2ccc(C#N)c([N+](=O)[O-])c2)nnc1-c1cccc(Cl)c1,95%,75%,4%
C=C[C@H]1CN2CC[C@H]1C[C@H]2[C@H](O)c1ccnc2ccc(OC)cc12.Cl [QUININE HYDROCHLORIDE],99% and 100%,79% and 99%,13% and 0%
CCOC(=O)/C(=N\OC(C(=O)OC(C)(C)C)c1ccccc1)c1csc(NC(c2ccccc2)(c2ccccc2)c2ccccc2)n1 (stereo not drawn),89%,68%,14%
Cc1cc(-c2cc(-c3ccc(OCCN(C)C)cc3)[nH]c2-c2ccc3c(c2)CCC3=NO)ccn1,100%,92%,0%
Br.CCC(C)c1cccc(C(C)CC)c1OCCCON1C(N)=NC(N)=NC1(C)C (stereo not drawn),91%,98%,51%
Cc1cc(NCCC(=O)NCCOc2ccccc2)nc(NCCc2ccccc2)n1.O=C(O)C(F)(F)F,99%,9%,0%
O=C(/C=C/c1ccc(Cl)c(Cl)c1)NC1CCC(CN2CCC(Cc3cc4ccccc4[nH]3)CC2)CC1 (stereo not drawn),100%,74%,99%
Cc1cccc2nc(-c3ccc(-c4ccc(CNCc5ccccc5)cc4)s3)[nH]c12.O=C(O)C(F)(F)F,100%,87%,22%
CC1CCCCN1CCCNc1nc(NCc2ccccc2)c2ccccc2n1 (stereo not drawn),95%,14%,24%
Cc1cc(-c2ccc(CNCc3ccc(F)cc3)cc2)ccc1S(=O)(=O)NCCN1CCCC1.O=C(O)C(F)(F)F,100%,41%,95%
Cc1ccc(O)cc1Nc1ccnc2cc(-c3csc(CN4CCN(C)CC4)n3)ccc12,100%,77%,6%
CCC(COCc1ccc(Cl)cc1)N(C)CCN(C)C(CC)COCc1ccc(Cl)cc1.Cl (stereo not drawn),95%,78%,89%
Cl.c1ccc(C(c2cccs2)N2CCN(Cc3ccc(OCCCN4CCCCC4)cc3)CC2)cc1 (stereo not drawn),91%,14%,41%
N#Cc1ccc(N/C(=N\c2ccc(-c3ccccc3)cc2)NCc2cccnc2)c(O)c1,100%,46%,2%
O=C(O)C(F)(F)F.OC1CCCN(Cc2ccc(-c3cccc(-c4nc5cc(F)ccc5[nH]4)c3)cc2)C1 (stereo not drawn),99%,49%,28%
COCCNCc1cccc(C#Cc2cc3ncnc(Nc4ccc(OCc5cccc(F)c5)c(Cl)c4)c3s2)n1,99%,52%,35%
COc1ccc2c(C)cc(NCCCN(C)C)nc2c1.O=C(O)C(=O)O,95%,19%,10%
CNCCNCc1ccc(-c2ccc(-c3nc4cccc(C)c4[nH]3)cc2)cc1.O=C(O)C(F)(F)F,96%,79%,19%
CCn1c(CN2CCN(Cc3ccccc3)CC2)nc2cc(NC(=O)c3cccs3)ccc21,97%,95%,0%

# Source: ChEMBL document CHEMBL1157539, “Thousands of chemical starting points for antimalarial lead identification” (Nature, 2010)
